Results from PubChem BioAssay (NCI).
About 79,000 compounds went through this panel and 15% of them were active in at least one assay; those are over-represented in the sample as a whole. A number with no mark means an inactive call. The source made the active and inactive calls. Rule as the data show it: active = growth inhibition above about 70%; inactive = the rest.

Experiment: NCI Yeast Anticancer Drug Screen. Data for the CLN2oe strain (AID 163);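 also: 0% = growth of vehicle-only control cultures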
Details: S. cerevisiae CLN2oe strain, active compounds read high
Description: Growth inhibition of yeast strains with defined genetic alterations is measured as a screen for potential anti-cancer activity. Selected strains with alterations in DNA damage repair or cell cycle control were exposed to compounds and growth inhibition was measured relative to vehicle treated controls. The strain used in this assay is CLN2oe

Row | Compound | growth inhibition (at 1.2 µM) | growth inhibition (at 3.7 µM) | growth inhibition (at 11.0 µM) | growth inhibition (at 33.0 µM) | growth inhibition (at 100.0 µM)
1 | Cc1cccc(/C=N/NC(=S)N(C)CCc2ccccn2)n1 | 81% (active) | 92% (active) | 97% (active) | 98% (active) | 98% (active)
2 | O=C1OC2C(O)COC2(OCc2c[nH]c3ccccc23)C1O (stereo not given) (tested in a mixture with another compound) | 1% | 1% | 0% | 9% | 54%
3 | CCN1/C(=C/c2ccc3ccccc3[n+]2CC)C=Cc2ccccc21 | 0% | 10% | 94% (active) | 99% (active) | 98% (active)
4 | COC(=O)CSc1nnc(CSc2ccc(Cl)cc2)n1-c1ccccc1 | -2% | 6% | 14% | 19% | 19%
5 | COc1ccc2c(c1)[nH]c1c(/C=C/c3ccccc3)nccc12 | -15% | -23% | -38% | 63% | 98% (active)
6 | O=S(=O)(c1cc(Cl)ccc1O)c1cc(Cl)ccc1O | 23% | 89% (active) | 99% (active) | 100% (active) | 99% (active)
7 | COc1cc(/C=C/c2sc3ccccc3[n+]2C)ccc1N(C)C | -5% | -2% | -2% | 50% | 96% (active)
8 | Clc1nc(C(Cl)Cl)nc2sc3c(c12)CCCC3 | 7% | 9% | 12% | 46% | 63%
